SMILES strings stand for the structures. This is part of a sample that, as a whole, favours compounds with a hit. Of some 79,000 tested, about 15% had one in any assay. Unmarked numbers belong to inactive results. Calls of active or inactive are those of the source. Cut-off read from the data, not from the text of the source: active = growth inhibition above about 70%; inactive = the rest.

The values that follow come from PubChem BioAssay (NCI).

The first assay is described as follows: NCI Yeast Anticancer Drug Screen. Data for the rad50 strain (AID 155).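 Note: 0% = growth of vehicle-only cultures of the same strain.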 The settings on record: S. cerevisiae rad50 strain growth inhibition; at 50.0 µM; stronger effect = higher value. Summed up:
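DNA repair mutant yeast, compound exposure, growth read-out; inhibition is taken relative to vehicle.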
`O=C(O)COc1cc2c(cc1Cc1ccc3c(c1)OCO3)OCO2`: the growth inhibition was 2.5%.

On to `COc1cc(C=O)cc(NC(C)=O)c1OC(C)=O`, for which the growth inhibition is 6.55%.

`Cc1ccc(S(=O)(=O)Oc2c([N+](=O)[O-])cc(-c3ccccc3)cc2[N+](=O)[O-])cc1`: the growth inhibition is 47.8%.

As to `CCOC(=O)C(NC(=O)c1ccccc1)(N1CCN(c2cc3c(cc2F)c(=O)c(C(=O)O)cn3CC)CC1)C(F)(F)F` (stereo not drawn), the growth inhibition is -29.4%.

For `CCC1CCC(Cc2ccncc2)CC1` (stereo not drawn), the growth inhibition is 3.65%.

In the case of `CCCC(=O)Nc1cc([N+](=O)[O-])c([N+](=O)[O-])cc1OC`, the growth inhibition was -3.7%.

`O=c1oc2ccc(Cl)cc2c(=O)n1-c1cc(Cl)ccc1[N+](=O)[O-]`: the growth inhibition is -4.65%.

On to `CCCCCCCCCCCCCC(N)=O`, for which the growth inhibition is -30.8%.

`Cn1c(=O)c2c(-c3ccccc3)onc2n(C)c1=O`: the growth inhibition is 16.3%.

As to `Clc1cc(OCC23CC4CC(CC(C4)C2)C3)nc(OCC23CC4CC(CC(C4)C2)C3)n1`, the growth inhibition is -35.1%.

Consider `O.[Cl][Pt].[NH-]CC[S-]`, for which the growth inhibition is -9.5%.

In the case of `CCOC(=O)c1ccc(CSc2ccc(OC)cc2)cc1`, the growth inhibition was 86.9% (active).

Take `N#Cc1sc2c(c1OC(=O)c1ccc(C(F)(F)F)cc1)c(=O)n(-c1ccccc1)c(=S)n2-c1ccccc1`: the growth inhibition is -11.9%.

As to `CSC(=N\N=C\c1c(F)cccc1Cl)/N=C/N(C)C`, the growth inhibition was 8.7%.

Consider `CSc1nc(NCc2ccc(Cl)cc2)c2[nH]c(C)nc2n1`, for which the growth inhibition was 7.7%.

For the compound `CCCCCCCc1ccccc1`, the growth inhibition was -13.1%.

For `COc1ccc(CC(O)CN2CCC(CCN)CC2)cc1` (stereo not drawn), the growth inhibition was -19.8%.

As to `Cc1n[nH]c(=O)[nH]c1=O`, the growth inhibition was -25.2%.

`CC(=O)Oc1cccc(CN2CCc3ccccc3C2)c1`: the growth inhibition was -3.05%.

Regarding `CC(=O)Nc1cc(F)c(N)c(F)c1`, the growth inhibition is -10.9%.

Take `Cc1ccc(C)c(OC(=O)Nc2ccccc2)c1`: the growth inhibition was -3.15%.

As for `O=C1C2C(C(=O)N1c1ccccc1)C1(Br)c3ccccc3C2(Br)C2C(=O)N(c3ccccc3)C(=O)C21` (stereo not drawn), the growth inhibition was -9.6%.

For `CC1=C(C)C2C3C(=O)NC(=O)C3C1C1C3C(=O)NC(=O)C3C21` (stereo not drawn), the growth inhibition was -21.8%.

The next assay can be described thus: NCI Yeast Anticancer Drug Screen. Data for the mec2-1 strain (AID 157). The settings on record: S. cerevisiae mec2-1 strain, at 50.0 µM, stronger effect = higher value. Summed up:
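Cells of the genetically defined mec2-1 yeast strain are incubated with test compound. Inhibition of growth is calculated against vehicle-treated controls.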
For `NC(N)=NS(=O)(=O)c1ccc(NC(=O)c2cccn3c(=O)c4ccccc4nc23)cc1`, the growth inhibition is -2.5%.

Consider `S=c1cn[nH]c2ccccc12`, for which the growth inhibition was 40.1%.

Consider `S=C1CNC(=S)CN1`, for which the growth inhibition is -21.9%.

As to `CCCCN(CCCC)CC1OCCO1`, the growth inhibition was -0.5%.

On to `COc1ccccc1Br`, for which the growth inhibition was 0.85%.

Consider `CC1=C(C(=O)Nc2ccccc2C)C(c2ccco2)C(C(=O)Nc2ccccc2C)=C(C)N1C`, for which the growth inhibition was -6.6%.

With `OC1CSCCSCCCSCCSC1`, the growth inhibition is 22.4%.

Turning to `Cn1c(=O)c2c(ncn2CCSCC2=NS(=O)(=O)c3cc(S(N)(=O)=O)c(C(F)(F)F)cc3N2)n(C)c1=O`, the growth inhibition was 1.75%.

On to `COC(=O)C1(C(C(=O)c2ccccc2)c2ccccc2)NC(=S)NC(=O)C1C#N` (stereo not drawn), for which the growth inhibition was 10.2%.

In the case of `CCCC(=N)OCC`, the growth inhibition was -27.4%.

In the case of `COc1ccc(/C=N/N2CN(C(C)C(=O)O)B(NC34CC5CC(CC(C5)C3)C4)N=C2N)cc1OC` (stereo not drawn), the growth inhibition was -14.2%.

Take `CCOC(=O)/C(=C\c1cccc(F)c1)C(C)=O`: the growth inhibition was 15.3%.

`COC1CCC2(C)C3CCC4C(=CCC5C(C)(C)C(=O)CCC45C)CC3(C)CCC2C1(C)C` (stereo not drawn): the growth inhibition is -11.3%.

`N#Cc1cnn(-c2ccccc2)c1N`: the growth inhibition was -7.4%.

Turning to `COc1ccc(NC(=O)C(=O)C(C(=O)c2ccccc2)C2OC(=O)c3ccccc32)c([N+](=O)[O-])c1` (stereo not drawn), the growth inhibition was 5.6%.

`CC(C)CC(=O)OC1CCCCC1C1CCCCC1` (stereo not drawn): the growth inhibition was -6.35%.

On to `Cc1nc2c(-c3ccccc3)[nH]c(C)c2c(=O)o1`, for which the growth inhibition is -40.1%.

As for `O=C(O)COc1cc2c(cc1Cc1ccc3c(c1)OCO3)OCO2`, the growth inhibition was 13.1%.

On to `COc1cc(C=O)cc(NC(C)=O)c1OC(C)=O`, for which the growth inhibition was 0.3%.

As to `Cc1ccc(S(=O)(=O)Oc2c([N+](=O)[O-])cc(-c3ccccc3)cc2[N+](=O)[O-])cc1`, the growth inhibition was 37.4%.

On to `CCOC(=O)C(NC(=O)c1ccccc1)(N1CCN(c2cc3c(cc2F)c(=O)c(C(=O)O)cn3CC)CC1)C(F)(F)F` (stereo not drawn), for which the growth inhibition was -34.4%.

As to `CCC1CCC(Cc2ccncc2)CC1` (stereo not drawn), the growth inhibition is -7.4%.

In the case of `CCCC(=O)Nc1cc([N+](=O)[O-])c([N+](=O)[O-])cc1OC`, the growth inhibition is -2.55%.

On to `O=c1oc2ccc(Cl)cc2c(=O)n1-c1cc(Cl)ccc1[N+](=O)[O-]`, for which the growth inhibition is -21%.

Turning to `CCCCCCCCCCCCCC(N)=O`, the growth inhibition was -46.5%.

Take `Cn1c(=O)c2c(-c3ccccc3)onc2n(C)c1=O`: the growth inhibition was 12.8%.

In the case of `Clc1cc(OCC23CC4CC(CC(C4)C2)C3)nc(OCC23CC4CC(CC(C4)C2)C3)n1`, the growth inhibition was 4.6%.

As for `O.[Cl][Pt].[NH-]CC[S-]`, the growth inhibition was 4%.

With `CCOC(=O)c1ccc(CSc2ccc(OC)cc2)cc1`, the growth inhibition was 75.7% (active).

As to `N#Cc1sc2c(c1OC(=O)c1ccc(C(F)(F)F)cc1)c(=O)n(-c1ccccc1)c(=S)n2-c1ccccc1`, the growth inhibition is 0.9%.

Take `CSC(=N\N=C\c1c(F)cccc1Cl)/N=C/N(C)C`: the growth inhibition was -4.1%.

With `CSc1nc(NCc2ccc(Cl)cc2)c2[nH]c(C)nc2n1`, the growth inhibition is -13.6%.

On to `CCCCCCCc1ccccc1`, for which the growth inhibition is -14.7%.

For `COc1ccc(CC(O)CN2CCC(CCN)CC2)cc1` (stereo not drawn), the growth inhibition is -7.45%.

As for `Cc1n[nH]c(=O)[nH]c1=O`, the growth inhibition was -24.8%.

As to `CC(=O)Oc1cccc(CN2CCc3ccccc3C2)c1`, the growth inhibition was -7.95%.

Take `CC(=O)Nc1cc(F)c(N)c(F)c1`: the growth inhibition was -4.3%.

As for `Cc1ccc(C)c(OC(=O)Nc2ccccc2)c1`, the growth inhibition was 4.8%.

Consider `O=C1C2C(C(=O)N1c1ccccc1)C1(Br)c3ccccc3C2(Br)C2C(=O)N(c3ccccc3)C(=O)C21` (stereo not drawn), for which the growth inhibition was 6.3%.

Regarding `CC1=C(C)C2C3C(=O)NC(=O)C3C1C1C3C(=O)NC(=O)C3C21` (stereo not drawn), the growth inhibition is -7.75%.
